# Compound activity: PubChem, National Center for Advancing Translational Sciences (NCATS)
# The sample as a whole holds a higher share of hits than the screen did.
# HT1080 IDH1KD tx: HT-1080 IDH1 knockdown cell toxicity (counter line). 360,000 tested, 2% active. Potency, µM (series often up to 46.1 µM), inactives show at the top dose activity, negative = toxicity, usual class: cytotoxic. HT-1080 IDH1 knockdown viability, ATP luminescence, 48 h;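 also: potency is read from the fitted curve at half-maximal effect; 0% = DMSO wells and -100% = cell-free medium wells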
#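 CellTiter-Glo luminescence after 48 h compound exposure at 37 degrees C of IDH1-knockdown HT-1080 cells in 5% FBS RPMI. %Activity scaled between DMSO wells and cell-free media wells, with curves fitted and assigned curve classes.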
# TDP1 cell noCPT: qHTS for Inhibitors of human tyrosyl-DNA phosphodiesterase 1 (TDP1): qHTS in cells in absence of CPT; Potency, µM (series often up to 46.2 µM), inactives show top-dose activity change, negative = growth inhibition, actives largely listed as inhibitors; DT40 Tdp1-/- hTDP1 cells, no CPT, ATP luminescence, 48 h; 420,000 tested, 15% active; also: potency is read from the fitted curve at half-maximal effect; nearly all actives have a fitted effect of over 55% in size
#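 Stably hTDP1-transfected Tdp1-null chicken DT40 cells were treated with library compounds minus camptothecin and grown for at least 48 hr at 37 °C, after which cellular ATP was quantified by luminescence.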
# 12-LOX inh: blocks human arachidonate 12S-lipoxygenase | Potency, µM (highest dose often 108 µM), for the others: top-dose activity change, negative = inhibition, actives largely listed as inhibitors | 580,000 tested, 1.1% active | purified 12hLO, xylenol orange hydroperoxide absorbance | P18054; also: potency is read from the fitted curve at half-maximal effect
# Target sequence (P18054 whole entry, looked up): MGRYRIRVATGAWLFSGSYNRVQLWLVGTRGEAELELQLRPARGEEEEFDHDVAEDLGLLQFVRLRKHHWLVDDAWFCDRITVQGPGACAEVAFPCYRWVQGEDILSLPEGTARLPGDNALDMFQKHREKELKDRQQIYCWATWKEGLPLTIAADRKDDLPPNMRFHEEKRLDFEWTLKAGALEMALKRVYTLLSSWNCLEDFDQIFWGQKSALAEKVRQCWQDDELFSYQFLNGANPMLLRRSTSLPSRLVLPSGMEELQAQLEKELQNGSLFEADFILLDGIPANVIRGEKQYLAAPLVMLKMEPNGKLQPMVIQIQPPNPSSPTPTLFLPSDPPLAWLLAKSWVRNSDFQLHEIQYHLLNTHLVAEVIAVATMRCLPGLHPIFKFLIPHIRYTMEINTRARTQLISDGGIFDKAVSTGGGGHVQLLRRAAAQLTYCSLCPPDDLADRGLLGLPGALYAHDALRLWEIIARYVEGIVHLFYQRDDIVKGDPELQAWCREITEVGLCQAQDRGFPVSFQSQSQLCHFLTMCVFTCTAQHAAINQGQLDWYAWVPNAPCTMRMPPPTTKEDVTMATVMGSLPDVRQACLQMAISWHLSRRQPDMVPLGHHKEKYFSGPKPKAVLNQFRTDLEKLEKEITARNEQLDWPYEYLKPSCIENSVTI
#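 Purified human 12hLO (150 nM final) in 25 mM Hepes, 0.01% Triton X-100, pH 7.0 was preincubated 15 min at room temperature with compound. Then 40 uM arachidonic acid was added, 30 min. Hydroperoxide was read by Fe-XO absorbance ratio 573/405 nm.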
# DT40 TDP1 CPT: growth inhibition of DT40 Tdp1-/-;hTDP1 cells with camptothecin (screen for TDP1 inhibitors); chicken DT40 Tdp1-/-;hTDP1 cells + 20 nM CPT, ATP luminescence, 48 h; Potency, µM (top dose mostly 46.2 µM), for inactives: at the highest dose activity change, negative = growth inhibition, usual class: inhibitors; 420,000 tested, 12% active; also: potency is read from the fitted curve at half-maximal effect; nearly all actives have a fitted effect of over 55% in size
#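 Chicken DT40 Tdp1-/- cells stably complemented with human TDP1 were seeded at 400 cells/well in medium containing 20 nM camptothecin, exposed to pin-transferred compounds, and grown at 37 °C for at least 48 hr. Viability was read as ATP luminescence.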
# HT1080NT lethal: kills 2HG-producing HT-1080-NT fibrosarcoma cells. HT-1080-NT fibrosarcoma viability, CellTiter-Glo ATP luminescence, 48 h. Potency, µM (top dose mostly 46.1 µM), inactives show at the top dose activity, negative = less viability, usual class: cytotoxic. 360,000 tested, 1.6% active;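 also: NT is the 2HG producing partner of a matched IDH1 knockdown line; potency is read from the fitted curve at half-maximal effect; 0% = DMSO-treated cells and -100% = media-only wells without cells; nearly all actives have a fitted effect of over 55% in size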
#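 Viability of the 2HG-overproducing fibrosarcoma line after 48 hours of compound exposure at 37 degrees C was determined by luminescence with CellTiter-Glo, and concentration-effect curves were then fitted and categorized.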
# IL1B secr inh: inflammasome signaling inhibition, IL-1 beta readout | THP-1 LPS/ATP IL-1B secretion, AlphaLISA, 16 h; hits give low values | activity change, % at 57.5 µM | 360,000 tested, 4.7% active; in the data active = activity change below about -50%; inconclusive = mostly about -30% to -49%
#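 Secreted IL-1B measured by AlphaLISA bead assay after 16 h compound exposure of THP-1 cells; compounds (final up to 57.5 uM) added 1 h before LPS (250 ng/mL) and ATP (1.25 mM) stimulation; lower signal means less secretion.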
# The depositor's hits bear a star; ? = inconclusive; . = no result given; [ ] = another dose, or the depositor's remark. Unless noted, calls follow the shape of the dose curve; as a rule, active = well fitted curve in the direction sought with a large enough effect; inconclusive = small, poorly fitted or top-dose-only effect, or another doubt; inactive = no such curve, though single readings can be large; an effect the other way counts as inactive or inconclusive. Unless noted, % is scaled to controls: 0 for no effect and ±100 for the full control effect.
SMILES,HT1080 IDH1KD tx,TDP1 cell noCPT,12-LOX inh,DT40 TDP1 CPT,HT1080NT lethal,IL1B secr inh
CC(C)Oc1ccc2c(=O)c3cc(C(=O)O)ccc3oc2c1,.,-4%,35%,16%,.,.
COc1cccc(-c2cnc3c(NC=O)cc(-c4ccoc4)cn23)c1,-9%,15µM*,?,13µM*,-10%,61
COc1ccc(OC(=O)c2cccc([N+](=O)[O-])c2)c(C(=O)/C=C/c2cccs2)c1,?,?,0%,?,?,-53*
Cc1cc(C)c2oc(C(=O)NCCc3nc(-c4ccccc4)no3)cc(=O)c2c1,.,.,27%,.,.,.
CC1=CC(C)(C)NC(=S)N1c1ccc(Cl)cc1,2%,?,-8%,-22%,-11%,-14
Cc1cc(NS(=O)(=O)c2ccc(NC(=S)NC(=O)c3cccnc3)cc2)no1,11%,-3%,?,-8%,12%,14
COc1ccc2c(C)c(CC(=O)Nc3ccc4c(c3)OCO4)c(=O)oc2c1OC,.,.,6%,.,.,.
CCOC(=O)N1CCN(C(=O)[C@H](C)NC(=O)c2cc3cc(OC)ccc3n2C)CC1,.,.,4%,.,.,.
COc1ccc(-c2csc3nc(-c4ccc(C)cc4)oc(=O)c23)cc1OC,14%,10µM*,1%,9.2µM*,19%,-1
Cc1onc(-c2ccccc2)c1C(=O)NCc1ccccc1F,-4%,-22%,-21%,2%,-1%,-12
COCCCN(C(C)=O)c1nc(-c2ccc(OC)cc2)cs1,-22%,?,-9%,15µM*,-29%,26
Cc1cc(C)c(S(=O)(=O)NCC(c2cccnc2)N2CCN(Cc3ccccc3)CC2)c(C)c1 (configuration not stated),9%,?,-7%,?,0%,-8
Cc1ccc(C(=O)CC2(O)C(=O)N(Cc3ccccc3Cl)c3ccccc32)o1 (configuration not stated),-24%,10µM*,357%,?,0%,2
COc1ccc(Nc2nc3ccccc3c3nnc(C)n23)cc1Cl,.,6.5µM*,3.2µM*,10µM*,.,.
CCOc1ccccc1NC(=O)C(Cc1ccccc1)NS(=O)(=O)c1ccc(Br)s1 (configuration not stated),.,?,-15%,23µM*,.,.
CC(C)c1ccc2[nH]c3c(c2c1)[C@@H]1CCN2C(=O)CCC[C@H](C3)[C@H]12,3%,15µM*,-10%,18µM*,1%,11
CCOC(=O)c1cc2c(=O)n3ccccc3nc2n(Cc2ccco2)c1=NC(=O)c1ccccc1OC,-8%,13µM*,?,16µM*,-5%,?
CCn1c2ccccc2c2nnc(SCC(=O)N3CC(C)OC(C)C3)nc21 (configuration not stated),-1%[9.24 µM],16µM*,-6%,?,-6%,22
COc1cc(NC(=S)Nc2cccnc2)cc(OC)c1OC,7%[9.24 µM],-7%,45µM*,-18%,-15%,29
CNc1c([N+](=O)[O-])ncn1C,18%,-2%,-15%,11%,17%,8
Cc1c(C(=O)Nc2ccncc2)sc2nc(-c3ccccc3)cn12,-6%,10µM*,30%,18µM*,2%,19
COC(=O)[C@]1(C)CCC[C@@]2(C)C3CC[C@@]4(C)C[C@]3(CCC21)CC(=O)N4C (some centres not stated),12%,?,0%,?,0%,-5
CCc1c(O)nc(SC2CC(=O)N(c3ccc(F)c(Cl)c3)C2=O)[nH]c1=O (configuration not stated),14%,8%,?,18%,10%,27
O=C(C[n+]1cccc(NC(=O)c2ccccc2)c1)c1ccccc1,0%,?,-3%,-1%,-1%,18
Cc1c(C(=O)NCc2ccco2)sc2nc(-c3ccccc3)cn12,?,?,-4%,?,?,-15
SMILES,HT1080 IDH1KD tx,TDP1 cell noCPT,12-LOX inh,DT40 TDP1 CPT,HT1080NT lethal,IL1B secr inh
CCOc1ccccc1NC(=O)c1c(NCc2cccs2)sc2c1CCC(C)C2 (configuration not stated),.,18µM*,-28%,?,.,.
Cc1noc2ncnc(Oc3ccc(F)cc3)c12,17%,-21%,-6%,-21%,13%,-6
COc1ccc(CC(=O)NC2CCN(c3cc(C)cc(C)c3)C2=O)c(Cl)c1 (configuration not stated),.,.,22%,.,.,.
COc1ccc2c(c1)c(C(=O)N/N=C/c1cccc(Br)c1)c(C)n2C,-6%,10µM*,-11%,?,-10%,0
Cc1nc(C)c(-c2csc(Nc3ccc(O)cc3C)n2)s1,7%,5.8µM*,?,16µM*,3%,-6
COc1ccc(C(C)(NC(C)=O)c2nc(-c3ccncc3)cs2)cc1 (configuration not stated),22%,-7%,5%,-8%,7%,16
COc1ccc(-c2cc(C(F)(F)F)nc(SCC(=O)Nc3ccc(C(C)=O)cc3)n2)cc1,.,?,0%,21µM*,.,.
Cc1cc(C)nc(Sc2nc(Cl)nc(N(c3ccccc3)c3ccccc3)n2)n1,4%,?,0%,?,-3%,-97*
COc1cccc(NC(=O)CSc2c3c(nc4ccccc24)CCCC3)c1,?,21µM*,-18%,23µM*,-10%,-96*
CC(C)C(C)NC(=O)COC(=O)c1ccc2c(c1)NC(=O)CS2 (configuration not stated),.,.,-23%,.,.,.
CC(NC(=O)c1cc(-c2ccco2)nc2ccccc12)C(=O)NCc1ccccc1 (configuration not stated),.,.,40µM*,.,.,.
CCOc1ccc(CCNC(=O)Cn2ccc3cc(S(=O)(=O)N4CCCC4)ccc32)cc1,-7%,?,31%,?,-26%,23
CCOC(=O)c1ccc(NS(=O)(=O)c2c(C)nc3sccn3c2=O)cc1,-2%,16µM*,9%,16µM*,-12%,3
COC(=O)CCc1c(C)c(C(=O)c2cc(OC)c(OC)c(OC)c2)c2ccccn12,?,?,0%,?,?,58
O=C(NC(=S)NC1CCN(Cc2ccccc2)CC1)c1ccc(F)cc1,0%,15µM*,?,?,-2%,-26
Nc1nc(-c2ccccc2)c(N=Nc2cccc3ccccc23)s1,21µM*,16µM*,-27%,23µM*,?,-26
Cc1ccc(-n2cc3c(-c4cccc(Br)c4)nnc(C)c3n2)cc1,-2%,?,0%,26µM*,2%,-23
